{
  "source": "the supplement of paper PMC8975748",
  "note": "Structures can show the parent of a compound that is named as a salt.",
  "data": [
    {"test_system": "Saccharomyces cerevisiae BY4741 SeMeCo community", "assay": "z-score of subpopulation abundance vs DMSO median, subpopulation auxotrophic for UM; higher = larger share of this subpopulation than in DMSO controls", "conditions": "10 µM; 24 h; SM minimal medium; subpopulation (auxotrophy): UM", "experimental": "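Fluorescent four-plasmid SeMeCo (self-establishing metabolically cooperating S. cerevisiae BY4741 community; plasmids pH-mRuby2, pL-mWasabi, pU-eCFP, pM-TagRFP657) was grown 24 h in minimal SM medium with each Selleck FDA-approved drug at 10 µM in 384-well plates. Cells were fixed and imaged by high-content confocal microscopy. For each auxotrophic subpopulation (and the prototroph), a z-score gives the deviation from the DMSO vehicle-control population median.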", "values": [
      {"molecule": "NC1CCN(c2nc3c(cc2F)c(=O)c(C(=O)O)cn3-c2ccc(F)cc2F)C1", "note": "(stereo not given) [Tosufloxacin p-Toluenesulfonate Hydrate]", "z-score of subpopulation abundance": -0.74},
      {"molecule": "O=c1[nH]c(=O)n([C@H]2C[C@H](O)[C@@H](CO)O2)cc1I", "note": "[Idoxuridine]", "z-score of subpopulation abundance": -0.05},
      {"molecule": "CC/C(=C(\\c1ccccc1)c1ccc(OCCN(C)C)cc1)c1ccccc1", "note": "[Tamoxifen Citrate]", "z-score of subpopulation abundance": 1.43},
      {"molecule": "NC(=O)Cc1cccc(C(=O)c2ccccc2)c1N", "note": "[Nepafenac]", "z-score of subpopulation abundance": -0.53},
      {"molecule": "C=C1CCN([C@H](C)[C@](O)(Cn2cncn2)c2ccc(F)cc2F)CC1", "note": "[Efinaconazole]", "z-score of subpopulation abundance": 16.2},
      {"molecule": "CC(C)n1c(/C=C/C(O)CC(O)CC(=O)O)c(-c2ccc(F)cc2)c2ccccc21", "note": "(stereo not given) [Fluvastatin Sodium]", "z-score of subpopulation abundance": 8.31},
      {"molecule": "NC[C@@H]1O[C@H](O[C@H]2[C@@H](O)[C@H](O[C@@H]3[C@@H](O)[C@H](N)C[C@H](N)[C@H]3O[C@H]3O[C@H](CN)[C@@H](O)[C@H](O)[C@H]3N)O[C@@H]2CO)[C@H](N)[C@@H](O)[C@@H]1O", "note": "[Neomycin sulfate]", "z-score of subpopulation abundance": -1.35},
      {"molecule": "NC(CO)(CO)CO", "note": "[Trometamol]", "z-score of subpopulation abundance": 0.88},
      {"molecule": "O=C1NC(=O)C(c2ccccc2)(c2ccccc2)N1", "note": "[Phenytoin]", "z-score of subpopulation abundance": 0.49},
      {"molecule": "COc1ccc(CC2c3cc(OC)c(OC)cc3CC[N+]2(C)CCC(=O)OCCCCCOC(=O)CC[N+]2(C)CCc3cc(OC)c(OC)cc3C2Cc2ccc(OC)c(OC)c2)cc1OC", "note": "(stereo not given) [Atracurium Besylate]", "z-score of subpopulation abundance": -0.21},
      {"molecule": "CCn1cc(C(=O)O)c(=O)c2cc(F)c(N3CCNC(C)C3)c(F)c21", "note": "(stereo not given) [Lomefloxacin HCl]", "z-score of subpopulation abundance": 0.51},
      {"molecule": "CC(C(=O)O)c1ccc2c(c1)[nH]c1ccc(Cl)cc12", "note": "(stereo not given) [Carprofen]", "z-score of subpopulation abundance": -4.96},
      {"molecule": "Clc1ccc(COC(Cn2ccnc2)c2ccc(Cl)cc2Cl)c(Cl)c1", "note": "(stereo not given) [Miconazole Nitrate]", "z-score of subpopulation abundance": 1.18},
      {"molecule": "O=C(c1ccccc1)c1ccc2n1CCC2C(=O)O", "note": "(stereo not given) [Ketorolac tromethamine salt]", "z-score of subpopulation abundance": -0.28},
      {"molecule": "CC(=O)OCC(CCn1cnc2cnc(N)nc21)COC(C)=O", "note": "[Famciclovir]", "z-score of subpopulation abundance": -0.68},
      {"molecule": "C[C@]12CC[C@@H]3c4ccc(O)cc4CC[C@H]3[C@@H]1C[C@@H](O)[C@@H]2O", "note": "[Estriol]", "z-score of subpopulation abundance": -0.62},
      {"molecule": "COc1ccc(Cl)cc1C(=O)NCCc1ccc(S(=O)(=O)NC(=O)NC2CCCCC2)cc1", "note": "[Glyburide (Glibenclamide)]", "z-score of subpopulation abundance": -0.02},
      {"molecule": "CO[C@H]1C[C@@H]2CC[C@@H](C)[C@@](O)(O2)C(=O)C(=O)N2CCCC[C@H]2C(=O)O[C@H]([C@H](C)C[C@@H]2CC[C@@H](OP(C)(C)=O)[C@H](OC)C2)CC(=O)[C@H](C)/C=C(\\C)[C@@H](O)[C@@H](OC)C(=O)[C@H](C)C[C@H](C)/C=C/C=C/C=C/1C", "note": "[Ridaforolimus (Deforolimus, MK-8669)]", "z-score of subpopulation abundance": 12.7},
      {"molecule": "Nc1nc(/C(=C/CC(=O)O)C(=O)N[C@@H]2C(=O)N3C(C(=O)O)=CCS[C@H]23)cs1", "note": "[Ceftibuten dihydrate]", "z-score of subpopulation abundance": -0.49},
      {"molecule": "O=S1(=O)CCN(CN2CCS(=O)(=O)NC2)CN1", "note": "[Taurolidine]", "z-score of subpopulation abundance": 0.3},
      {"molecule": "O=C1OC(CN2CCOCC2)CN1/N=C/c1ccc([N+](=O)[O-])o1", "note": "(stereo not given) [Furaltadone HCl]", "z-score of subpopulation abundance": 0.47},
      {"molecule": "CCOC(=O)C1=C(COCCN)NC(C)=C(C(=O)OC)C1c1ccccc1Cl", "note": "(stereo not given) [Amlodipine]", "z-score of subpopulation abundance": -8.26},
      {"molecule": "CCCNCC(O)COc1ccccc1C(=O)CCc1ccccc1", "note": "(stereo not given) [Propafenone HCl]", "z-score of subpopulation abundance": 0.94},
      {"molecule": "COc1cc2c(cc1OC)[C@@H]1Cc3ccc(OC)c(OC)c3CN1CC2", "note": "[Rotundine]", "z-score of subpopulation abundance": -0.01},
      {"molecule": "CC(=O)O[C@H]1C[C@@H]2CC[C@@H]3[C@H](CC[C@@]4(C)[C@H]3C[C@H]([N+]3(C)CCCCC3)[C@@H]4OC(C)=O)[C@@]2(C)C[C@@H]1N1CCCCC1", "note": "[Vecuronium Bromide]", "z-score of subpopulation abundance": -0.59},
      {"molecule": "OC(CCCN1CCCCC1)(c1ccccc1)c1ccccc1", "note": "[Diphenidol HCl]", "z-score of subpopulation abundance": 1.63},
      {"molecule": "CN1CCC[C@@H]1Cc1c[nH]c2ccc(CCS(=O)(=O)c3ccccc3)cc12", "note": "[Eletriptan HBr]", "z-score of subpopulation abundance": -0.86},
      {"molecule": "COc1cc2c(cc1OC)-c1cc3ccc(OC)c(OC)c3c[n+]1CC2", "note": "[Palmatine]", "z-score of subpopulation abundance": -0.01},
      {"molecule": "O=C(Nc1c(Cl)cncc1Cl)c1ccc(OC(F)F)c(OCC2CC2)c1", "note": "[Roflumilast]", "z-score of subpopulation abundance": 0.24},
      {"molecule": "COc1cc(O)c(C(=O)Nc2nc(C(=O)NCCN(C(C)C)C(C)C)cs2)cc1OC", "note": "[Acotiamide hydrochloride]", "z-score of subpopulation abundance": 0.4},
      {"molecule": "N#CC(c1ccc(Cl)cc1)c1c(Cl)cc(-n2ncc(=O)[nH]c2=O)cc1Cl", "note": "(stereo not given) [Diclazuril]", "z-score of subpopulation abundance": -1.39},
      {"molecule": "NC[C@H]1O[C@H](O[C@H]2[C@H](O)[C@@H](O[C@H]3O[C@H](CO)[C@@H](O)[C@H](N)[C@H]3O)[C@H](N)C[C@@H]2N)[C@H](O)[C@@H](O)[C@@H]1O", "note": "[Kanamycin sulfate]", "z-score of subpopulation abundance": -0.15},
      {"molecule": "CCCCN(CCCC)CC(O)c1cc(Cl)cc2c1-c1ccc(Cl)cc1/C2=C/c1ccc(Cl)cc1", "note": "(stereo not given) [Lumefantrine]", "z-score of subpopulation abundance": 2.56},
      {"molecule": "COc1nc2ccc(Br)cc2cc1[C@@H](c1ccccc1)[C@@](O)(CCN(C)C)c1cccc2ccccc12", "note": "[Bedaquiline fumarate]", "z-score of subpopulation abundance": 4.1},
      {"molecule": "CCCc1nn(C)c2c(=O)[nH]c(-c3cc(S(=O)(=O)N4CCN(C)CC4)ccc3OCC)nc12", "note": "[Sildenafil]", "z-score of subpopulation abundance": -0.73},
      {"molecule": "Nc1c2c(nc3ccccc13)CCCC2", "note": "[Tacrine hydrochloride hydrate]", "z-score of subpopulation abundance": 0.92},
      {"molecule": "COc1ccnc(C[S+]([O-])c2nc3cc(-n4cccc4)ccc3[nH]2)c1C", "note": "(stereo not given) [Ilaprazole]", "z-score of subpopulation abundance": -1.96},
      {"molecule": "CCOC(=O)C1=C(C)NC(C)=C(C(=O)OC)C1c1cccc(Cl)c1Cl", "note": "(stereo not given) [Felodipine]", "z-score of subpopulation abundance": -7.8},
      {"molecule": "CC(C)C(=O)Oc1ccc(CO)cc1[C@H](CCN(C(C)C)C(C)C)c1ccccc1", "note": "[Fesoterodine Fumarate]", "z-score of subpopulation abundance": -0.82},
      {"molecule": "CSCC1CN(/N=C/c2ccc([N+](=O)[O-])o2)C(=O)O1", "note": "(stereo not given) [Nifuratel]", "z-score of subpopulation abundance": -7.21}
    ]}
  ]
}
